# Test results published in the supplement of paper PMC8728848.
# The full list was thinned out, with the strongest signals kept by preference.
# How the values were obtained:
# Assay in all cases: glycan array binding signal (z-score within array); higher = stronger binding
# Conditions in all cases: glycan notation: IUPAC condensed, linker removed
# [1] = target: Fuc(a1-2)Gal(b1-3)GlcNAc(b1-3)[Neu5Ac(a2-6)Gal(b1-4)GlcNAc(b1-6)]Gal(b1-4)Glc
# How it was run: (§1)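 The binding signal is a Z-score computed within each array and averaged over linkers. Arrays of the same protein sequence at different concentrations or buffers were also averaged together. Data originate from 3228 arrays in the Consortium for Functional Glycomics database, kept only where the protein sequence was available.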
# [2] = target: Fuc(a1-2)Gal(b1-3)[Fuc(a1-4)]GlcNAc(b1-2)Man(a1-3)[Fuc(a1-2)Gal(b1-3)[Fuc(a1-4)]GlcNAc(b1-2)Man(a1-6)]Man(b1-4)GlcNAc(b1-4)[Fuc(a1-6)]GlcNAc(b1-4)[Fuc(a1-6)]GlcNAc
# How it was run: as §1
# Fuc(a1-2)Gal(b1-4)Glc = target: Fuc(a1-2)Gal(b1-4)Glc
# How it was run: as §1
# Fuc(a1-2)Gal(b1-4)Glc6S = target: Fuc(a1-2)Gal(b1-4)Glc6S
# How it was run: as §1
# Fuc(a1-2)Gal(b1-4)GlcNAc = target: Fuc(a1-2)Gal(b1-4)GlcNAc
# How it was run: as §1
# [3] = target: Fuc(a1-2)Gal(b1-4)GlcNAc(b1-3)[Fuc(a1-2)Gal(b1-4)GlcNAc(b1-6)]GalNAc
# How it was run: as §1
# [4] = target: Fuc(a1-2)Gal(b1-4)GlcNAc(b1-6)GalNAc
# How it was run: as §1
# [5] = target: Fuc(a1-2)Gal(b1-4)GlcNAc6S
# How it was run: as §1
# [6] = target: Fuc(a1-2)Gal(b1-4)[Fuc(a1-3)]GlcNAc(b1-2)Man(a1-3)[Fuc(a1-2)Gal(b1-4)[Fuc(a1-3)]GlcNAc(b1-2)Man(a1-6)]Man(b1-4)GlcNAc(b1-4)[Fuc(a1-6)]GlcNAc
# How it was run: as §1
# [7] = target: Fuc(a1-2)Gal6S(b1-3)GlcNAc
# How it was run: as §1
# Fuc(a1-2)Gal6S(b1-4)Glc = target: Fuc(a1-2)Gal6S(b1-4)Glc
# How it was run: as §1
# [8] = target: Fuc(a1-2)Gal6S(b1-4)Glc6S
# How it was run: as §1
# Fuc(a1-2)[Gal(a1-3)]Gal = target: Fuc(a1-2)[Gal(a1-3)]Gal
# How it was run: as §1
# [9] = target: Fuc(a1-2)[Gal(a1-3)]Gal(b1-4)GlcNAc(b1-2)Man(a1-3)[Fuc(a1-2)[Gal(a1-3)]Gal(b1-4)GlcNAc(b1-2)Man(a1-6)]Man(b1-4)GlcNAc(b1-4)GlcNAc
# How it was run: as §1
# [10] = target: Fuc(a1-2)[Gal(a1-3)]Gal(b1-4)[Fuc(a1-3)]GlcNAc(b1-3)GalNAc
# How it was run: as §1
# [11] = target: Fuc(a1-2)[Gal(a1-4)]Gal(b1-4)GalNAc
# How it was run: as §1
# [12] = target: Fuc(a1-2)[Gal(a1-4)]Gal(b1-4)GlcNAc
# How it was run: as §1
# [13] = target: Fuc(a1-2)[GalNAc(a1-4)]Gal(b1-4)GlcNAc
# How it was run: as §1
# [14] = target: Fuc(a1-3)[Gal(b1-4)]GlcNAc(b1-6)[Gal(b1-3)GlcNAc(b1-3)]Gal(b1-4)Glc
# How it was run: as §1
# [15] = target: Fuc(a1-3)[GalNAc(b1-4)]GlcNAc6S
# How it was run: as §1
# [16] = target: Gal(a1-3)Gal(b1-4)GlcNAc(b1-2)Man(a1-3)[Gal(a1-3)Gal(b1-4)GlcNAc(b1-2)Man(a1-6)]Man(b1-4)GlcNAc(b1-4)GlcNAc
# How it was run: as §1
# [17] = target: Gal(a1-4)Gal(b1-4)GlcNAc(b1-2)Man(a1-3)[Gal(a1-4)Gal(b1-4)GlcNAc(b1-2)Man(a1-6)]Man(b1-4)GlcNAc(b1-4)GlcNAc
# How it was run: as §1
# Gal(a1-4)GlcNAc = target: Gal(a1-4)GlcNAc
# How it was run: as §1
# [18] = target: Gal(b1-3)GalNAc(b1-4)[Neu5Ac(a2-3)]Gal(b1-4)Glc
# How it was run: as §1
# [19] = target: Gal(b1-3)GlcNAc(a1-6)Gal(b1-4)GlcNAc
# How it was run: as §1
# [20] = target: Gal(b1-3)GlcNAc(b1-2)Man(a1-3)[Gal(b1-3)GlcNAc(b1-2)Man(a1-6)]Man(b1-4)GlcNAc(b1-4)GlcNAc
# How it was run: as §1
# [21] = target: Gal(b1-3)GlcNAc(b1-2)Man(a1-3)[Gal(b1-3)GlcNAc(b1-2)Man(a1-6)]Man(b1-4)GlcNAc(b1-4)[Fuc(a1-6)]GlcNAc
# How it was run: as §1
# [22] = target: Gal(b1-3)[Fuc(a1-4)]GlcNAc(b1-6)GalNAc
# How it was run: as §1
# [23] = target: Gal(b1-3)[Neu5Ac(a2-6)]GlcNAc(a1-4)Gal(b1-4)Glc
# How it was run: as §1
# [24] = target: Gal(b1-3)[Neu5Ac(a2-6)]GlcNAc(b1-4)Gal(b1-4)Glc
# How it was run: as §1
binder,measurement,setting,value
"UEA-I (Ulex europaeus), P22972 (protein) SDDLSFKFKNFSQNGKDLSFQGDASVIETGVLQLNKVGNNLPDETGGIARYIAPIHIWNCNTGEVASFITSFSFFMETSANPKAATDGLTFFLAPPDSPLRRAGGYFGLFEDTKDNDSSYQTVAVEFDTIGSPVNFDDPGFPHIGIDVNRVKSINAERWNKRYGLNNVANVEIIYEASSKTLTASLTYPSDQTSISVTSIVDLKEILPEWVSVGFSGGTYIGRQATHEVLNWYFTSNLINTNS",glycan array binding signal (z-score),[1],-0.101
same,glycan array binding signal (z-score),[2],-0.186
same,glycan array binding signal (z-score),Fuc(a1-2)Gal(b1-4)Glc,4.65
same,glycan array binding signal (z-score),Fuc(a1-2)Gal(b1-4)Glc6S,8.87
same,glycan array binding signal (z-score),Fuc(a1-2)Gal(b1-4)GlcNAc,5.04
same,glycan array binding signal (z-score),[3],5.44
same,glycan array binding signal (z-score),[4],4.28
same,glycan array binding signal (z-score),[5],5.67
same,glycan array binding signal (z-score),[6],-0.035
same,glycan array binding signal (z-score),[7],-0.194
same,glycan array binding signal (z-score),Fuc(a1-2)Gal6S(b1-4)Glc,4.67
same,glycan array binding signal (z-score),[8],5.33
same,glycan array binding signal (z-score),Fuc(a1-2)[Gal(a1-3)]Gal,-0.199
same,glycan array binding signal (z-score),[9],-0.194
same,glycan array binding signal (z-score),[10],-0.022
same,glycan array binding signal (z-score),[11],5.51
same,glycan array binding signal (z-score),[12],5.58
same,glycan array binding signal (z-score),[13],5.17
same,glycan array binding signal (z-score),[14],-0.103
same,glycan array binding signal (z-score),[15],-0.217
same,glycan array binding signal (z-score),[16],-0.163
same,glycan array binding signal (z-score),[17],0.015
same,glycan array binding signal (z-score),Gal(a1-4)GlcNAc,-0.168
same,glycan array binding signal (z-score),[18],-0.207
same,glycan array binding signal (z-score),[19],-0.139
same,glycan array binding signal (z-score),[20],-0.101
same,glycan array binding signal (z-score),[21],-0.16
same,glycan array binding signal (z-score),[22],-0.098
same,glycan array binding signal (z-score),[23],-0.409
same,glycan array binding signal (z-score),[24],-0.234
